PubChem BioAssay (EPA / NIEHS)
Inconclusive results are not listed. Calls of active or inactive are those of the source. How the source made its calls: active means hit-call score of the fitted dose curve at least 0.9, where 1 is the maximum; inconclusive means response in the unintended direction; inactive means score below 0.9.

What follows are molecules tested against Estrogen receptor (Homo sapiens) (UniProt P03372) (assay: CCTE_Deisenroth_AIME_384WELL_LUC_Active: CCTE's 384-well Estrogen Receptor Transactivation Assay with AIME metabolic competence (ERTA luciferase; metabolism positive), Deisenroth Lab (AID 2284030)).
Estrogen receptor (Homo sapiens), sequence (P03372 whole entry, looked up): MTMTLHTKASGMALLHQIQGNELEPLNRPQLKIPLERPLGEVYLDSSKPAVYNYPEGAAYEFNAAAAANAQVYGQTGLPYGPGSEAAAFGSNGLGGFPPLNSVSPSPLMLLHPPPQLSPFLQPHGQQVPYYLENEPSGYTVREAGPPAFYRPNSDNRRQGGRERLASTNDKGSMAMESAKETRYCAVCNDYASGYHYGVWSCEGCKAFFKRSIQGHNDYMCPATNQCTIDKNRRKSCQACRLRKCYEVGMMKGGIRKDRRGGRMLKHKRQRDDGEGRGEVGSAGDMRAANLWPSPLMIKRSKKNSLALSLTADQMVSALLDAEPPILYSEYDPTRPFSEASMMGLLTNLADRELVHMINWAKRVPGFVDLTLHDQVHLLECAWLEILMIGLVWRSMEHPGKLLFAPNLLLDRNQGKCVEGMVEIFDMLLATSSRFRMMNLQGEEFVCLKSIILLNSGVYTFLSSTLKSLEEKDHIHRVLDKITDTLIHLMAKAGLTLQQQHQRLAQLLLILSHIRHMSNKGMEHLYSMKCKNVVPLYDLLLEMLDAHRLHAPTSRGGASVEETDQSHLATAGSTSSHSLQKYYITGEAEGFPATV
Experimental: CCTE_Deisenroth_AIME_384WELL (AIME metabolism assay) is a cell-based, single-readout assay that uses VM7Luc4E2, a human mammary gland/breast cell line, with measurements taken at 24 hour after chemical dosing in a 384-well plate.CCTE_Deisenroth_AIME_384WELL_LUC_Active is one of four assay components measured or calculated from the CCTE_Deisenroth_AIME_384WELL assay. It is designed to make measurements of luciferase induction, a form of inducible reporter, as detected with bioluminescence signals by luciferase-coupled ATP quantitation technology.CCTE_Deisenroth_AIME_384WELL_LUC_Active is a component of the CCTE_Deisenroth_AIME_384WELL assay that measures the effect of retroftting the VM7Luc ERTA assay with the Alginate Immobolization of Metabolic Enzymes (AIME) metabolism method. AIME is optimized to impart phase I hepatic metabolism using phenobarbital/beta-naphthoflavone induced hepatic S9 from male Sprague Dawley rats. Parent chemicals are incubated for 2 hours in the AIME assay prior to transfer to the VM7Luc ERTA assay plate. […] This endpoint evaluates reporter induction in metabolism positive mode. Using a type of inducible reporter in VM7Luc cells, gain-of-signal activity can be used to understand changes in the reporter gene as they relate to xenobiotic metabolism and the gene ESR1. This assay endpoint, CCTE_Deisenroth_AIME_384WELL_LUC_Active, was analyzed in the positive analysis fitting direction relative to 17beta-estradiol as the positive control in the ERTA assay. To generalize the intended target to other relatable targets, this assay endpoint is annotated to the nuclear receptor intended target family, where the subfamily is steroidal.
The AIME procedure consists of a preparative "pre-stamping" step using a barium chloride/poly-L-lysine (PLL) solution followed by "stamping" the lid in alginate-hepatic S9 (metabolism positive) or alginate-water (metabolism negative) to form microspheres. Once stamping is completed, the AIME lids are placed in duplicate microplates (metabolism positive or negative) containing chemical solutions and incubated for two hours to facilitate metabolic reactions. The conditioned medium, containing parent chemical or metabolites, is then transferred to the cell-based VM7Luc Estrogen Receptor Transactivation Assay (ERTA) for 24 hours. A typical experimental design tests a 10-point concentration series (0.002 - 200 uM) for 8 compounds (96-well format)1 or 32 compounds (384-well format)2 in single technical replicate. AIME assay controls include trans-stilbene (bioactivated control) and ethylparaben (bioinactivated control). ERTA assay plate controls include 17-beta estradiol (positive control) and DMSO (solvent control). Experiments typically comprise a minimum of four experimental replicates (n=4).

| SMILES | outcome | AC50 |
| --- | --- | --- |
| CC(C)(C)c1cc(/C=C2\SC(N)=NC2=O)cc(C(C)(C)C)c1O | inactive | – |
| CCCCCCCCN(C)CCCCCCCC | inactive | – |
| Cc1ccc(C(C)C)cc1 | inactive | – |
| O=c1[nH]sc2ccccc12 | inactive | – |
| Cc1cn([C@H]2C[C@H](N=[N+]=[N-])[C@@H](CO)O2)c(=O)[nH]c1=O | inactive | – |
| O=C(O)Cn1c(=O)n(Cc2ccc(Br)cc2F)c(=O)c2ccc(Cl)cc21 | inactive | – |
| OC12N=C(c3ccccc3)SC1Cc1cc(Cl)ccc12 (stereo not drawn) | inactive | – |
| CCCCCCCCCCCO | inactive | – |
| Cc1oc2c(NC(=O)c3c(Cl)cccc3Cl)cccc2c1C(C)(C)O | inactive | – |
| Cc1c2ccccc2c(C)c2c1ccc1ccccc12 | – | 13.9 µM (active) |
| O=C(Nc1ccc(Cl)cc1)Nc1ccc(Cl)c(Cl)c1 | inactive | – |
| c1ccc2ccccc2c1 | inactive | – |
| CC[C@H](NC(=O)c1cc(F)ccc1NS(=O)(=O)c1cccc2cccnc12)c1ccccc1 | inactive | – |
| COCC(C)OCC(C)OCC(C)O (stereo not drawn) | inactive | – |
| CCCOC(=O)c1cc(O)c(O)c(O)c1 | – | 35.9 µM (active) |
| CCN(CC)C(=O)c1cc(S(=O)(=O)Cc2ccccc2)c(N2CCC(c3ccccc3)CC2)cc1N(CC)CCN(C)C | inactive | – |
| OCCO | – | 28.2 µM (active) |
| COc1cccc([C@H](O)C2CCN(CCc3ccc(F)cc3)CC2)c1OC | inactive | – |
